The record followed here is the supplement of paper PMC13380429.

Assay [1] deals with Vero E6 infected with SARS-CoV-2. Description: morphology score (similarity to uninfected cells); higher = more like uninfected cells. The conditions noted are these: 24 h.
For assay [2] the test system is unchanged. Description: SARS-CoV-2 infection rate relative to infected DMSO; higher = more infection, active = 60 or less. As to conditions: 24 h.

Consider `c1ccc(CC2=NCCN2)cc1` [tolazoline] (10 µM), for which the morphology score in assay [1] is 0.146. For the same compound, the SARS-CoV-2 infection rate in assay [2] was 99.5% (inactive).

In assay [1], `CC(C)CNc1ccnc(NCc2csc(-c3ccccc3)n2)n1` (0.833333 µM) displayed a morphology score of -0.0256. Besides, in assay [2], the SARS-CoV-2 infection rate is 106% (inactive).

In the case of `CN/C(=N\CCSCc1nc[nH]c1C)NC#N` [cimetidine] (10 µM), in assay [1], the morphology score amounted to 0.151. The SARS-CoV-2 infection rate in assay [2] was 97.5% (inactive).

As to `CC1(C)[C@H](C(=O)O)N2C(=O)C[C@H]2S1(=O)=O` [sulbactam] (10 µM), in assay [1], the morphology score is 0.0596. For the same compound, in assay [2], the SARS-CoV-2 infection rate was 113% (inactive).

In assay [1], `O=P1(N(CCCl)CCCl)NCCCO1` (configuration not stated) [cyclophosphamide] (10 µM) displayed a morphology score of 0.0658. In addition, the SARS-CoV-2 infection rate in assay [2] is 97.5% (inactive).

`CCN(CC)Cc1ccc(C(=O)N(CCc2ccccc2OC)[C@@H]2CCNC2)cc1` (10 µM) returned a morphology score in assay [1] of 0.0144. Further, in assay [2], the SARS-CoV-2 infection rate was 98.5% (inactive).

In turn, `O=C(CCCN1CCC(n2c(=O)[nH]c3ccccc32)CC1)c1ccc(F)cc1` [benperidol] (10 µM) showed a morphology score in assay [1] of -0.264. Further, the SARS-CoV-2 infection rate in assay [2] was 118% (inactive).

For the compound `c1ccc(CCNc2nc(-c3ccccc3)cs2)cc1` [fanetizole] (10 µM), the morphology score in assay [1] is -0.0158. For the same compound, the SARS-CoV-2 infection rate in assay [2] is 99.5% (inactive).

Regarding `COC(=O)C1=C(C#N)NC(C)=C(C(=O)OC(C)C)C1c1cccc([N+](=O)[O-])c1` (configuration not stated) [nilvadipine] (10 µM), in assay [1], the morphology score is -0.0761. The SARS-CoV-2 infection rate in assay [2] is 106% (inactive).

For the compound `CC(C)(C(=O)O)c1ccc(C(=O)CCCN2CCC(OC(c3ccccc3)c3ccccc3)CC2)cc1` [carebastine] (10 µM), in assay [1], the morphology score was 0.0702. In addition, the SARS-CoV-2 infection rate in assay [2] was 103% (inactive).

Take `O=C1C=CC(=O)C2=C1C1c3ccccc3C2c2ccccc21` (10 µM): in assay [1], the morphology score worked out at 0.00761. Also, in assay [2], the SARS-CoV-2 infection rate was 102% (inactive).
